Experimental data reported in PubChem BioAssay (NCI).
The panel holds about 79,000 compounds, 15% with a hit somewhere; the sample as a whole holds those more often. Values without a mark were called inactive. Active and inactive are the calls of the source. No stated cut-off is given here; in the data, active means growth inhibition above about 70%; inactive means the rest.

What was measured:
[1] = NCI Yeast Anticancer Drug Screen. Data for the rad50 strain (AID 155);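 further: 0% = growth of vehicle-only cultures of the same strain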; details: S. cerevisiae rad50 strain growth inhibition, active compounds read high
Procedure, shortened: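 Vehicle-treated cultures provide the reference for the growth inhibition reported for compound-exposed, repair-deficient yeast.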

[2] = NCI Yeast Anticancer Drug Screen. Data for the mec2-1 strain (AID 157); details: S. cerevisiae mec2-1 strain, active compounds read high
Procedure, shortened: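 Yeast mec2-1 mutant treated with compound. Readout: growth inhibition vs vehicle controls.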

[3] = NCI Yeast Anticancer Drug Screen. Data for the sgs1 mgt1 strain (AID 161);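 further: 0% = growth of cultures given vehicle only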; details: S. cerevisiae sgs1 mgt1 strain, active compounds read high
Procedure, shortened: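 Mutant yeast exposed to compound; growth scored against vehicle-only wells.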

[4] = NCI Yeast Anticancer Drug Screen. Data for the cln2 rad14 strain (AID 165);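 further: 0% = growth equal to vehicle treated cultures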; details: S. cerevisiae cln2 rad14 strain, active compounds read high
Procedure, shortened: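 cln2 rad14 yeast strain; compound exposure; growth inhibition read vs vehicle controls.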

[5] = NCI Yeast Anticancer Drug Screen. Data for the bub3 strain (AID 167); details: S. cerevisiae bub3 mutant strain, active compounds read high
Procedure, shortened: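 Mutant yeast screening strain plus compound; vehicle-treated cultures serve as the 0% inhibition reference.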

[6] = NCI Yeast Anticancer Drug Screen. Data for the mlh1 rad18 strain (AID 175); details: S. cerevisiae mlh1 rad18 strain growth inhibition, active compounds read high
Procedure, shortened: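 Yeast w/ defined DNA-repair lesions; compound exposure; growth vs vehicle controls → % inhibition.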

[7] = at 5.0 µM (retest, dose inferred, filed as 0.5)
[8] = at 50.0 µM (retest, dose inferred, filed as 5.0)

With `O=C1OC(c2ccccc2)N/C1=C\c1ccc2c(c1)OCO2` (configuration not stated) as the molecule, how does the growth inhibition [1, 7] read?
Its growth inhibition is 34%.

What about the growth inhibition [1, 8] of the same molecule?
Its growth inhibition is 53%.

What about the growth inhibition ([1]; at 50.0 µM) of the same molecule?
The growth inhibition was -45.7%.

What about the growth inhibition [2, 7] of the same molecule?
The growth inhibition was 17%.

What about the growth inhibition [2, 8] of the same molecule?
The growth inhibition was 20%.

What about the growth inhibition ([2]; at 50.0 µM) of the same molecule?
The growth inhibition was -53.1%.

What about the growth inhibition [3, 7] of the same molecule?
The growth inhibition was 22%.

And the growth inhibition [3, 8]?
Its growth inhibition is 24%.

What about the growth inhibition ([3]; at 50.0 µM) of the same molecule?
The growth inhibition was -8.55%.

And the growth inhibition [4, 7]?
The growth inhibition was 11%.

What about the growth inhibition [4, 8] of the same molecule?
Its growth inhibition is 21%.

What about the growth inhibition ([4]; at 50.0 µM) of the same molecule?
Its growth inhibition is 3.55%.

What about the growth inhibition [5, 7] of the same molecule?
The growth inhibition was 22%.

And the growth inhibition [5, 8]?
Its growth inhibition is 19%.

And the growth inhibition ([5]; at 50.0 µM)?
The growth inhibition was -14.7%.

What about the growth inhibition [6, 7] of the same molecule?
Its growth inhibition is 18%.

What about the growth inhibition [6, 8] of the same molecule?
Its growth inhibition is 26%.

What about the growth inhibition ([6]; at 50.0 µM) of the same molecule?
The growth inhibition was -6.95%.

For `Cc1cccc2c1CC1(C2)Cc2c(C)cccc2C1=O` (configuration not stated), which growth inhibition [1, 7] is on record?
The growth inhibition was -3%.

And the growth inhibition [1, 8]?
Its growth inhibition is 87% (active).

What about the growth inhibition ([1]; at 50.0 µM) of the same molecule?
The growth inhibition was 36.9%.

What about the growth inhibition [2, 7] of the same molecule?
Its growth inhibition is -30%.

What about the growth inhibition [2, 8] of the same molecule?
The growth inhibition was 78% (active).

And the growth inhibition ([2]; at 50.0 µM)?
Its growth inhibition is 42.1%.

What about the growth inhibition [3, 7] of the same molecule?
Its growth inhibition is -23%.

What about the growth inhibition [3, 8] of the same molecule?
The growth inhibition was 68%.

And the growth inhibition ([3]; at 50.0 µM)?
Its growth inhibition is 57.6%.

What about the growth inhibition [4, 7] of the same molecule?
Its growth inhibition is 26%.

What about the growth inhibition [4, 8] of the same molecule?
Its growth inhibition is 20%.

What about the growth inhibition ([4]; at 50.0 µM) of the same molecule?
The growth inhibition was 55.5%.

What about the growth inhibition [5, 7] of the same molecule?
The growth inhibition was 21%.

What about the growth inhibition [5, 8] of the same molecule?
The growth inhibition was 92% (active).

And the growth inhibition ([5]; at 50.0 µM)?
Its growth inhibition is 70% (active).

And the growth inhibition [6, 7]?
The growth inhibition was -11%.

And the growth inhibition [6, 8]?
Its growth inhibition is 52%.

What about the growth inhibition ([6]; at 50.0 µM) of the same molecule?
Its growth inhibition is 50.4%.

For `CCOC(=O)C(=Cc1cccnc1C)C(=O)OCC`, which growth inhibition [1, 7] is on record?
The growth inhibition was 16%.

And the growth inhibition [1, 8]?
The growth inhibition was 1%.

And the growth inhibition ([1]; at 50.0 µM)?
Its growth inhibition is 70.9% (active).

What about the growth inhibition [2, 7] of the same molecule?
The growth inhibition was -3%.

And the growth inhibition [2, 8]?
Its growth inhibition is 4%.

What about the growth inhibition ([2]; at 50.0 µM) of the same molecule?
Its growth inhibition is 51.7%.

And the growth inhibition [3, 7]?
Its growth inhibition is 42%.

And the growth inhibition [3, 8]?
Its growth inhibition is 4%.

And the growth inhibition ([3]; at 50.0 µM)?
Its growth inhibition is 60.7%.

What about the growth inhibition [4, 7] of the same molecule?
Its growth inhibition is 16%.

And the growth inhibition [4, 8]?
The growth inhibition was 27%.

And the growth inhibition ([4]; at 50.0 µM)?
The growth inhibition was 45.9%.

And the growth inhibition [5, 7]?
The growth inhibition was -31%.

What about the growth inhibition [5, 8] of the same molecule?
Its growth inhibition is -14%.

And the growth inhibition ([5]; at 50.0 µM)?
Its growth inhibition is 73.2% (active).

And the growth inhibition [6, 7]?
Its growth inhibition is -8%.

And the growth inhibition [6, 8]?
The growth inhibition was 1%.

What about the growth inhibition ([6]; at 50.0 µM) of the same molecule?
The growth inhibition was 57.7%.

Which results are given for `CC(C)OP(=O)(OC(C)C)/C(=N/Nc1ccc([N+](=O)[O-])cc1)NNC(=O)c1ccccc1`?
growth inhibition [1, 7]: -24%; growth inhibition [1, 8]: 61%; growth inhibition ([1]; at 50.0 µM): 95.2% (active); growth inhibition [2, 7]: -12%; growth inhibition [2, 8]: 74% (active); growth inhibition ([2]; at 50.0 µM): 95.7% (active); growth inhibition [3, 7]: -11%; growth inhibition [3, 8]: 53%; growth inhibition ([3]; at 50.0 µM): 93.5% (active); growth inhibition [4, 7]: -21%; growth inhibition [4, 8]: 67%; growth inhibition ([4]; at 50.0 µM): 87.2% (active); growth inhibition [5, 7]: -15%; growth inhibition [5, 8]: 74% (active); growth inhibition ([5]; at 50.0 µM): 94.9% (active); growth inhibition [6, 7]: 3%; growth inhibition [6, 8]: 92% (active); growth inhibition ([6]; at 50.0 µM): 94.6% (active)

For `CCCCCCCCCSC(=S)N(C)NC(=O)c1ccccn1`, which growth inhibition [1, 7] is on record?
The growth inhibition was 14%.

What about the growth inhibition [1, 8] of the same molecule?
The growth inhibition was 70% (active).

And the growth inhibition ([1]; at 50.0 µM)?
The growth inhibition was 89% (active).

What about the growth inhibition [2, 7] of the same molecule?
The growth inhibition was 6%.

And the growth inhibition [2, 8]?
The growth inhibition was 81% (active).

And the growth inhibition ([2]; at 50.0 µM)?
The growth inhibition was 94% (active).

What about the growth inhibition [3, 7] of the same molecule?
Its growth inhibition is 4%.

What about the growth inhibition [3, 8] of the same molecule?
The growth inhibition was 82% (active).

And the growth inhibition ([3]; at 50.0 µM)?
The growth inhibition was 93.8% (active).

What about the growth inhibition [4, 7] of the same molecule?
The growth inhibition was -3%.

And the growth inhibition [4, 8]?
The growth inhibition was 71% (active).

And the growth inhibition ([4]; at 50.0 µM)?
The growth inhibition was 92.1% (active).

What about the growth inhibition [5, 7] of the same molecule?
The growth inhibition was -7%.

And the growth inhibition [5, 8]?
Its growth inhibition is 78% (active).

And the growth inhibition ([5]; at 50.0 µM)?
Its growth inhibition is 92% (active).

And the growth inhibition [6, 7]?
The growth inhibition was 8%.

And the growth inhibition [6, 8]?
Its growth inhibition is 85% (active).

What about the growth inhibition ([6]; at 50.0 µM) of the same molecule?
Its growth inhibition is 93.7% (active).

Which growth inhibition [1, 7] does the source give for `C/C(=C/CC1CCC2C3=CCC4CC(O)CCC4(C)C3CCC12C)C(C)C(C)C` (configuration not stated) here?
Its growth inhibition is 17%.

What about the growth inhibition [1, 8] of the same molecule?
The growth inhibition was 97% (active).

And the growth inhibition ([1]; at 50.0 µM)?
The growth inhibition was 98% (active).

And the growth inhibition [2, 7]?
Its growth inhibition is -4%.

What about the growth inhibition [2, 8] of the same molecule?
The growth inhibition was 86% (active).

What about the growth inhibition ([2]; at 50.0 µM) of the same molecule?
Its growth inhibition is 74.3% (active).

What about the growth inhibition [3, 7] of the same molecule?
The growth inhibition was 2%.

And the growth inhibition [3, 8]?
The growth inhibition was 66%.

What about the growth inhibition ([3]; at 50.0 µM) of the same molecule?
Its growth inhibition is 59.1%.

What about the growth inhibition [4, 7] of the same molecule?
Its growth inhibition is 0%.

And the growth inhibition [4, 8]?
Its growth inhibition is 69%.

And the growth inhibition ([4]; at 50.0 µM)?
Its growth inhibition is 81.5% (active).

And the growth inhibition [5, 7]?
The growth inhibition was -2%.

And the growth inhibition [5, 8]?
Its growth inhibition is 97% (active).

And the growth inhibition ([5]; at 50.0 µM)?
The growth inhibition was 64.8%.

And the growth inhibition [6, 7]?
The growth inhibition was 13%.

And the growth inhibition [6, 8]?
Its growth inhibition is 89% (active).

What about the growth inhibition ([6]; at 50.0 µM) of the same molecule?
The growth inhibition was 97.3% (active).

Which results are given for `Cc1cc(C)c(O)c(C(C)(C)C)c1`?
growth inhibition [1, 7]: -1%; growth inhibition [1, 8]: 3%; growth inhibition ([1]; at 50.0 µM): 92.3% (active); growth inhibition [2, 7]: 1%; growth inhibition [2, 8]: 1%; growth inhibition ([2]; at 50.0 µM): 59.7%; growth inhibition [3, 7]: 1%; growth inhibition [3, 8]: 0%; growth inhibition ([3]; at 50.0 µM): 74.7% (active); growth inhibition [4, 7]: 2%; growth inhibition [4, 8]: 8%; growth inhibition ([4]; at 50.0 µM): 64.6%; growth inhibition [5, 7]: 3%; growth inhibition [5, 8]: -10%; growth inhibition ([5]; at 50.0 µM): 66.8%; growth inhibition [6, 7]: 2%; growth inhibition [6, 8]: 4%; growth inhibition ([6]; at 50.0 µM): 89.7% (active)

For `[N-]=[N+]=Nc1ccnc2ccc(C3CCCCC3)cc12`, which growth inhibition [1, 7] is on record?
The growth inhibition was -8%.

What about the growth inhibition [1, 8] of the same molecule?
Its growth inhibition is 99% (active).

What about the growth inhibition ([1]; at 50.0 µM) of the same molecule?
Its growth inhibition is 56.5%.

What about the growth inhibition [2, 7] of the same molecule?
Its growth inhibition is -8%.

And the growth inhibition [2, 8]?
The growth inhibition was 100% (active).

And the growth inhibition ([2]; at 50.0 µM)?
The growth inhibition was 30.9%.

And the growth inhibition [3, 7]?
Its growth inhibition is -8%.

And the growth inhibition [3, 8]?
Its growth inhibition is 99% (active).

What about the growth inhibition ([3]; at 50.0 µM) of the same molecule?
The growth inhibition was 94.8% (active).

And the growth inhibition [4, 7]?
Its growth inhibition is 6%.

And the growth inhibition [4, 8]?
Its growth inhibition is 99% (active).

And the growth inhibition ([4]; at 50.0 µM)?
Its growth inhibition is 51.1%.

And the growth inhibition [5, 7]?
The growth inhibition was -4%.

What about the growth inhibition [5, 8] of the same molecule?
Its growth inhibition is 99% (active).

And the growth inhibition ([5]; at 50.0 µM)?
The growth inhibition was 67.3%.

What about the growth inhibition [6, 7] of the same molecule?
The growth inhibition was -2%.

What about the growth inhibition [6, 8] of the same molecule?
Its growth inhibition is 99% (active).

And the growth inhibition ([6]; at 50.0 µM)?
Its growth inhibition is 91.7% (active).

Which results are given for `Nc1ccccc1O`?
growth inhibition [1, 7]: 26%; growth inhibition [1, 8]: 58%; growth inhibition ([1]; at 50.0 µM): 55.8%; growth inhibition [2, 7]: 17%; growth inhibition [2, 8]: 37%; growth inhibition ([2]; at 50.0 µM): 35%; growth inhibition [3, 7]: 17%; growth inhibition [3, 8]: 40%; growth inhibition ([3]; at 50.0 µM): 51.1%; growth inhibition [4, 7]: 15%; growth inhibition [4, 8]: 30%; growth inhibition ([4]; at 50.0 µM): 8.3%; growth inhibition [5, 7]: 54%; growth inhibition [5, 8]: 77% (active); growth inhibition ([5]; at 50.0 µM): 71% (active); growth inhibition [6, 7]: 45%; growth inhibition [6, 8]: 77% (active); growth inhibition ([6]; at 50.0 µM): 73.2% (active)
